High-throughput results (PubChem)
Many of the other results were omitted from the sample, so hits are more common in it than they were.
Pf Dd2 growth: inhibitors of Plasmodium falciparum Dd2 growth | P. falciparum Dd2 growth, SYBR Green, 72 h | Potency, µM (titrated, usually from 28.9 µM), actives largely listed as inhibitors | 4.3% of 120,000 active | AID 1347417; active = well fitted inhibition curve with a large enough effect; also: nearly all actives have a fitted effect of over 65% in size
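Readout: SYBR Green fluorescence, 485 nm excitation, 535 nm emission, after ~16 h lysis at 37C. Before that, Dd2-infected red cells (2.5% hematocrit) grew 72 h with compound, 29 uM top final concentration.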
A number is an active result; 0 = inactive; [ ] = dose if it differs, or a comment.

SMILES	Pf Dd2 growth
O=C(Cn1cccc1-c1nc(-c2ccc(F)cc2)no1)N1CCN(c2ccccc2F)CC1	0
CSc1cccc(NC(=O)COc2cccc(-c3nnc4n3CCCC4)c2)c1	11.2µM
Cc1cn2cc(C(=O)N(C)CCC(O)c3ccccc3)ccc2n1 (stereo not drawn)	0
Cc1ccc(-n2ncc(C(=O)Nc3ccc(C)c(F)c3)c2C2CCN(C(=O)OC(C)(C)C)CC2)cc1C	0
COc1ccc(OC)c(CCNC(=O)c2c(C)oc3ncn(C)c(=O)c23)c1	0
O=C(NCCc1ccccc1)c1ccc(Cn2c(SCc3cccc(F)c3)nc3cccnc32)cc1	13µM
CCOc1ccccc1C(=O)N1C[C@@H](CO)[C@H](c2nc(C3CC3)no2)C1	0
CCN(Cc1ccccc1)C(=O)CN1CCCc2nc(C3CC3)ncc2C1=O	0
Cn1cc(CC(=O)N2CCCc3ncc(C(=O)NCc4ccoc4)cc32)c2ccccc21	0
CCn1nccc1C(=O)N1CC(Oc2ccc(-c3nc(C)no3)cc2)C1	0[5.79 µM]
O=C(NC1CCCCC1)[C@@H]1C[C@@H](O)CN1C1CCN(C(=O)C2CCOCC2)CC1	0
COc1cccc(N2CCN(C(=O)CCc3conc3-c3ccccc3)CC2)c1	0
COc1cc(F)ccc1-c1cc(C(=O)NCc2c(C)cc(C)[nH]c2=O)c2c(c1)N(C(C)C)CCO2	0
CSc1ccc(NC(=O)N2CCC(N(CCC(C)C)C3CCOCC3)CC2)cc1	0
CCOC(=O)N1CCC(c2nnc(CN3CCCCCC3)n2C)CC1	0
Cc1ccc2c(CC(=O)Nc3cccc(C(F)(F)F)c3)coc2c1	0
COc1ccc(/C=C/c2nc(C#N)c(NCc3ccc(C)cc3)o2)cc1OC	0
CCOC(=O)C1(Cc2ccccc2C(F)(F)F)CCN(Cc2ccccn2)CC1	6.31µM
Cc1ccccc1NC(=O)N1CCC(CCNC(=O)C2CCC2)CC1	0
O=C1NC[C@@H](CCC(=O)N2CCCC2)N2C[C@@H](NCc3ccccc3)C[C@@H]12	0
Cc1ccc(S(=O)(=O)NCCc2nnc3ccc(SCc4ccccc4C)nn23)cc1	7.9µM
N#C/C(=C/c1ccc(Cl)cc1Cl)c1nc2ccccc2c(=O)[nH]1	0
Cc1cccc(C)c1OCCCCn1c(C2CC(=O)N(c3ccc(F)cc3)C2)nc2ccccc21 (stereo not drawn)	0
COCCN1CCC(N2CCN(C(=O)C3CCOCC3)CC2)C1=O (stereo not drawn)	0
Cc1n[nH]c(C)c1CCC(=O)N1CCC(C2CCN(S(C)(=O)=O)CC2)C1 (stereo not drawn)	0
SMILES	Pf Dd2 growth
O=C(C1CCCN(C2CCN(c3nc4ccccc4o3)CC2)C1)N1CCSCC1 (stereo not drawn)	0
CCCC(=O)N1Cc2ccccc2CC2(CCN(C)C2)C1 (stereo not drawn)	11µM
CCN(CC)S(=O)(=O)c1ccc2oc(C(=O)NCc3ccccc3OC)c(C)c2c1	7.9µM
CCOc1ccc(NC(=O)N2CCc3c(c4ccccc4n3C)C2)cc1	0
Cc1ccccc1C(=O)N1CCC2(C1)C(=O)N(CCc1ccccc1)c1ccccc12 (stereo not drawn)	0
COc1cccc(-c2cc(C3CCN(C(=O)c4ccc(Cl)cc4)CC3)[nH]n2)c1	0
Cc1ccc(S(=O)(=O)NC[C@H]2OC[C@@H](NCc3ccc(S(C)(=O)=O)cc3)[C@@H]2O)cc1	0
Cc1cccc(CC(=O)Nc2c(C(=O)Nc3cccc(F)c3)oc3ccccc23)c1	0
Cn1cc([C@@H](NC(=O)c2ccccc2N2CCCC2)C2CC(O)C2)cn1 (stereo partly drawn)	0
COc1ccc([C@H]2C[C@@H](O)[C@@H](O)[C@@H]2NCc2cn(C)c3ccccc23)cc1	8.9µM
Cc1ccc(C(=O)N2CCc3nnc([C@@H]4C[C@@H](O)CN4C)n3CC2)cn1	0
CCc1ccc(NC(=O)CSc2nccn2-c2cccc(C)c2C)cc1	0
CCOc1cc(=O)n2c(c1C(=O)NCc1ccccc1Cl)CCCC2	0
CC1=C[C@@H](CNC(=O)CN(C)C)[C@H](C(C)C)C[C@H]1Cc1nc2ccc(Cl)cc2[nH]1	6.31µM
Cc1cccc(Cn2nnc(C(=O)Nc3cc(C)ccc3C)c2N)c1	2µM
O=C(Nc1ccc([C@@H](O)[C@H]2COCC(=O)N2CCCc2ccccc2)cc1)c1cnccn1	13µM
O=C1N(Cc2ccccc2)c2ccccc2C12CCN([S+](=O)([O-])c1ccccc1)C2 (stereo not drawn)	0
CCCCc1ccc(NC(=O)Cn2c(C)cc3nc4n(c(=O)c32)CCCCC4)cc1	0
Cc1nonc1CN(C)C(=O)CC(c1ccccc1)c1cccc(Cl)c1 (stereo not drawn)	0
CC1CCCN(C(=O)c2ccc(CSc3nc4ccncc4n3Cc3ccccc3)cc2)C1 (stereo not drawn)	11µM
COCCN1CCCCCC(O)c2cc(C(=O)N3CCN(C4CCCCC4)CC3)ccc21 (stereo not drawn)	0
CCOC(=O)c1cccc(NC(=O)C2CCCN(c3nnc(C)c4c(C)n(-c5ccccc5)nc34)C2)c1 (stereo not drawn)	0
Cc1ccc(C(=O)N2CCc3nc(C(C)C)nc(-c4ccc(O)cc4)c3C2)cc1	0
COCCO[C@H]1C(=O)N(C2CCN(C(=O)c3cccnc3)CC2)[C@H]1c1ccncc1	0
O=c1[nH]c(C2CCCN([S+](=O)([O-])c3cccc(C(F)(F)F)c3)C2)nn1-c1ccccc1 (stereo not drawn)	0
SMILES	Pf Dd2 growth
CN1CC2(CCN(Cc3cccn3C)CC2)CC1C(=O)N1CCOCC1 (stereo not drawn)	0
O=C(c1cccc(F)c1)N1CCC2(CC1)N(CC1CC1)C(=O)CS2=O (stereo not drawn)	0
COCCN1C(=O)[C@H]2CN(Cc3ccc(OC)c(OC)c3Cl)C[C@H]2C1=O	0
O=C(Nc1ccc(Cl)cc1)N1CCC2(CC1)CCN(Cc1cccs1)c1ccccc1O2	1.4µM
O=C(N[C@H]1CCN2C(=O)c3cc(-c4ccccc4F)ccc3NC(=O)[C@@H]2C1)c1ccc(F)c(Cl)c1	0
Cc1ccc(NC(=O)[C@@H]2CNC[C@H](C(=O)N3CCN(CCO)CC3)C2)cc1	0
CC1=C(C(=O)Nc2ccccc2)C(c2ccc(C(=O)O)cc2)n2ncnc2N1 (stereo not drawn)	0
CCOC(=O)C1(C/C=C/c2ccccc2)CCCN(C(=O)C2CCOCC2)C1 (stereo not drawn)	0
CC(C)=CCn1c(-c2cc(C)oc2C)cn2cc(C(=O)N(C)CC(C)C)nc2c1=O	11.2µM
CCOCCCNC(=O)N1CCC(OC2CCN(Cc3ccccc3)CC2)CC1	0
CCCS(=O)(=O)NCCc1ncc(C)n1CCOC	0
CCc1ccc(C(=O)N2[C@@H]3CC[C@H]2CC(NC(=O)c2cnc(C)cn2)C3)cc1 (stereo partly drawn)	0
CC(C)c1nc2c(c(-c3ccc(O)cc3)n1)CN(C(=O)C1CC1)CC2	0
